In PubChem BioAssay AID1159580 (chemical genetic matrix, 2015):
About 2,000 (36%) of roughly 5,500 compounds were called active. Another 18% or so got no clear call; they are omitted. The list shows a part of the results. Values without a mark were called inactive. Rule as the data show it: active = normalized growth mostly below about 0.91 (no sharp cut-off); inconclusive = no clear call, values can overlap the other calls; inactive = mostly above about 0.92.

Assay: chemical genetic growth profiling, strain panel (AID 1159580);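 also: tested at 20 µM; growth read once vehicle control cultures reached saturation at 30 °C; 1 = growth at the plate median or of vehicle wells; lower values mean less growth of the strain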
Conditions: growth OD

Q: Which normalized growth (S. cerevisiae deletion strains, locus YKL068W, active compounds read low) does the source give for `C=C(C)[C@H]1CC=C(C(=O)O)CC1` here?
A: 0.858 (active)

Q: And the normalized growth (S. cerevisiae deletion strains, locus YKL085W, strain MDH1 (second series), active compounds read low)?
A: 0.84 (active)

Q: What about the normalized growth (S. cerevisiae deletion strains, locus YKL085W, strain MDH1, active compounds read low) of the same molecule?
A: 0.84 (active)

Q: What about the normalized growth (S. cerevisiae deletion strains, locus YKL160W, strain elf1, active compounds read low) of the same molecule?
A: 0.969

Q: What about the normalized growth (S. cerevisiae deletion strains, locus YKL190W, strain CNB1, active compounds read low) of the same molecule?
A: 1.01

Q: What about the normalized growth (S. cerevisiae deletion strains, locus YKR001C, strain vps1, active compounds read low) of the same molecule?
A: 0.858 (active)

Q: And the normalized growth (S. cerevisiae deletion strains, locus YKR026C, strain gcn3, active compounds read low)?
A: 0.98

Q: What about the normalized growth (S. cerevisiae deletion strains, locus YKR091W, strain srl3, active compounds read low) of the same molecule?
A: 0.995

Q: What about the normalized growth (S. cerevisiae deletion strains, locus YLL001W, strain dnm1, active compounds read low) of the same molecule?
A: 0.944

Q: What about the normalized growth (S. cerevisiae deletion strains, locus YLL026W, active compounds read low) of the same molecule?
A: 0.97

Q: What about the normalized growth (S. cerevisiae deletion strains, locus YLL041C, strain sdh2, active compounds read low) of the same molecule?
A: 0.998

Q: And the normalized growth (S. cerevisiae deletion strains, locus YLR027C, strain aat2, active compounds read low)?
A: 0.933

Q: And the normalized growth (S. cerevisiae deletion strains, locus YLR039C, strain RIC1, active compounds read low)?
A: 0.971

Q: What about the normalized growth (S. cerevisiae deletion strains, locus YLR058C, strain SHM2, active compounds read low) of the same molecule?
A: 0.996

Q: And the normalized growth (S. cerevisiae deletion strains, locus YLR102C, strain apc9, active compounds read low)?
A: 0.966

Q: What about the normalized growth (S. cerevisiae deletion strains, locus YLR113W, strain HOG1, active compounds read low) of the same molecule?
A: 0.658 (active)

Q: And the normalized growth (S. cerevisiae deletion strains, locus YLR221C, strain rsa3, active compounds read low)?
A: 0.907

Q: What about the normalized growth (S. cerevisiae deletion strains, locus YLR258W, strain gsy2, active compounds read low) of the same molecule?
A: 0.982

Q: And the normalized growth (S. cerevisiae deletion strains, locus YLR262C, strain YPT6 (second series), active compounds read low)?
A: 0.979

Q: And the normalized growth (S. cerevisiae deletion strains, locus YLR262C, strain YPT6, active compounds read low)?
A: 0.977

Q: What about the normalized growth (S. cerevisiae deletion strains, locus YLR268W, strain sec22, active compounds read low) of the same molecule?
A: 0.948

Q: What about the normalized growth (S. cerevisiae deletion strains, locus YLR320W, strain mms22, active compounds read low) of the same molecule?
A: 0.962

Q: And the normalized growth (S. cerevisiae deletion strains, locus YLR330W, strain CHS5, active compounds read low)?
A: 0.99

Q: And the normalized growth (S. cerevisiae deletion strains, locus YLR342W, strain FKS1 (second series), active compounds read low)?
A: 0.852

Q: And the normalized growth (S. cerevisiae deletion strains, locus YLR342W, strain FKS1, active compounds read low)?
A: 0.976

Q: And the normalized growth (S. cerevisiae deletion strains, locus YLR357W, strain rsc2, active compounds read low)?
A: 0.932

Q: What about the normalized growth (S. cerevisiae deletion strains, locus YLR370C, strain arc18, active compounds read low) of the same molecule?
A: 0.989

Q: And the normalized growth (S. cerevisiae deletion strains, locus YLR371W, strain rom2, active compounds read low)?
A: 0.949

Q: What about the normalized growth (S. cerevisiae deletion strains, locus YLR384C, strain iki3, active compounds read low) of the same molecule?
A: 0.986

Q: And the normalized growth (S. cerevisiae deletion strains, locus YLR418C, strain cdc73, active compounds read low)?
A: 0.982

Q: And the normalized growth (S. cerevisiae deletion strains, locus YML016C, strain PPZ1, active compounds read low)?
A: 1.02

Q: And the normalized growth (S. cerevisiae deletion strains, locus YML032C, strain rad52, active compounds read low)?
A: 0.919

Q: And the normalized growth (S. cerevisiae deletion strains, locus YML120C, strain ndi1, active compounds read low)?
A: 0.986

Q: What about the normalized growth (S. cerevisiae deletion strains, locus YML124C, strain tub3, active compounds read low) of the same molecule?
A: 0.964

Q: What about the normalized growth (S. cerevisiae deletion strains, locus YMR058W, strain fet3, active compounds read low) of the same molecule?
A: 0.96

Q: And the normalized growth (S. cerevisiae deletion strains, locus YMR078C, strain ctf18, active compounds read low)?
A: 0.956

Q: And the normalized growth (S. cerevisiae deletion strains, locus YMR125W, strain sto1, active compounds read low)?
A: 1.03

Q: What about the normalized growth (S. cerevisiae deletion strains, locus YMR129W, active compounds read low) of the same molecule?
A: 0.991

Q: What about the normalized growth (S. cerevisiae deletion strains, locus YMR205C, strain PFK2, active compounds read low) of the same molecule?
A: 1.02

Q: And the normalized growth (S. cerevisiae deletion strains, locus YMR223W, strain ubp8, active compounds read low)?
A: 0.917

Q: And the normalized growth (S. cerevisiae deletion strains, locus YMR231W, strain pep5, active compounds read low)?
A: 0.988

Q: And the normalized growth (S. cerevisiae deletion strains, locus YMR263W, strain SAP30, active compounds read low)?
A: 0.952

Q: And the normalized growth (S. cerevisiae deletion strains, locus YMR307W, strain GAS1, active compounds read low)?
A: 0.821

Q: And the normalized growth (S. cerevisiae deletion strains, locus YNL067W, strain RPL9B, active compounds read low)?
A: 0.908

Q: And the normalized growth (S. cerevisiae deletion strains, locus YNL071W, strain lat1, active compounds read low)?
A: 0.991

Q: What about the normalized growth (S. cerevisiae deletion strains, locus YNL128W, strain TEP1, active compounds read low) of the same molecule?
A: 0.996

Q: What about the normalized growth (S. cerevisiae deletion strains, locus YNL153C, strain GIM3, active compounds read low) of the same molecule?
A: 0.924

Q: And the normalized growth (S. cerevisiae deletion strains, locus YNL183C, strain NPR1, active compounds read low)?
A: 0.743 (active)

Q: What about the normalized growth (S. cerevisiae deletion strains, locus YNL209W, strain ssb2, active compounds read low) of the same molecule?
A: 0.992

Q: And the normalized growth (S. cerevisiae deletion strains, locus YNL233W, strain BNI4, active compounds read low)?
A: 0.955

Q: And the normalized growth (S. cerevisiae deletion strains, locus YNL248C, strain rpa49, active compounds read low)?
A: 0.803 (active)

Q: What about the normalized growth (S. cerevisiae deletion strains, locus YNL250W, strain rad50, active compounds read low) of the same molecule?
A: 0.852 (active)

Q: What about the normalized growth (S. cerevisiae deletion strains, locus YNL271C, strain bni1, active compounds read low) of the same molecule?
A: 0.876 (active)

Q: What about the normalized growth (S. cerevisiae deletion strains, locus YNL298W, strain CLA4, active compounds read low) of the same molecule?
A: 0.814 (active)

Q: What about the normalized growth (S. cerevisiae deletion strains, locus YNL307C, strain MCK1, active compounds read low) of the same molecule?
A: 0.912

Q: And the normalized growth (S. cerevisiae deletion strains, locus YNL322C, strain KRE1 (second series), active compounds read low)?
A: 0.912

Q: And the normalized growth (S. cerevisiae deletion strains, locus YNL322C, strain KRE1, active compounds read low)?
A: 1

Q: What about the normalized growth (S. cerevisiae deletion strains, locus YNR049C, strain mso1, active compounds read low) of the same molecule?
A: 0.971

Q: What about the normalized growth (S. cerevisiae deletion strains, locus YNR052C, strain pop2, active compounds read low) of the same molecule?
A: 0.921

Q: What about the normalized growth (S. cerevisiae deletion strains, locus YOL006C, strain TOP1, active compounds read low) of the same molecule?
A: 0.97

Q: And the normalized growth (S. cerevisiae deletion strains, locus YOL012C, strain htz1)?
A: 1.09

Q: What about the normalized growth (S. cerevisiae deletion strains, locus YOL147C, strain pex11, active compounds read low) of the same molecule?
A: 0.976

Q: What about the normalized growth (S. cerevisiae deletion strains, locus YOR001W, strain rrp6, active compounds read low) of the same molecule?
A: 0.894

Q: What about the normalized growth (S. cerevisiae deletion strains, locus YOR061W, strain CKA2, active compounds read low) of the same molecule?
A: 0.971

Q: What about the normalized growth (S. cerevisiae deletion strains, locus YOR069W, strain VPS5, active compounds read low) of the same molecule?
A: 1

Q: And the normalized growth (S. cerevisiae deletion strains, locus YOR070C, strain gyp1, active compounds read low)?
A: 0.963

Q: And the normalized growth (S. cerevisiae deletion strains, locus YOR080W, strain dia2, active compounds read low)?
A: 0.971

Q: What about the normalized growth (S. cerevisiae deletion strains, locus YOR083W, strain WHI5, active compounds read low) of the same molecule?
A: 0.934

Q: What about the normalized growth (S. cerevisiae deletion strains, locus YOR106W, strain vam3, active compounds read low) of the same molecule?
A: 0.967

Q: What about the normalized growth (S. cerevisiae deletion strains, locus YOR136W, strain idh2, active compounds read low) of the same molecule?
A: 0.966

Q: And the normalized growth (S. cerevisiae deletion strains, locus YOR144C, strain elg1, active compounds read low)?
A: 0.946

Q: And the normalized growth (S. cerevisiae deletion strains, locus YOR184W, strain ser1, active compounds read low)?
A: 0.862 (active)

Q: And the normalized growth (S. cerevisiae deletion strains, locus YOR231W, strain MKK1, active compounds read low)?
A: 0.761 (active)

Q: And the normalized growth (S. cerevisiae deletion strains, locus YOR265W, strain rbl2, active compounds read low)?
A: 1.01

Q: What about the normalized growth (S. cerevisiae deletion strains, locus YOR270C, strain vph1, active compounds read low) of the same molecule?
A: 0.959

Q: And the normalized growth (S. cerevisiae deletion strains, locus YOR290C, strain snf2, active compounds read low)?
A: 0.95

Q: And the normalized growth (S. cerevisiae deletion strains, locus YOR316C, strain cot1, active compounds read low)?
A: 0.978

Q: And the normalized growth (S. cerevisiae deletion strains, locus YPL051W, strain arl3, active compounds read low)?
A: 0.964

Q: And the normalized growth (S. cerevisiae deletion strains, locus YPL078C, strain atp4, active compounds read low)?
A: 0.959

Q: What about the normalized growth (S. cerevisiae deletion strains, locus YPL106C, strain sse1, active compounds read low) of the same molecule?
A: 0.967

Q: And the normalized growth (S. cerevisiae deletion strains, locus YPL240C, strain hsp82, active compounds read low)?
A: 0.989

Q: What about the normalized growth (S. cerevisiae deletion strains, locus YPL241C, strain CIN2, active compounds read low) of the same molecule?
A: 1.01

Q: And the normalized growth (S. cerevisiae deletion strains, locus YPL256C, strain CLN2, active compounds read low)?
A: 0.71 (active)

Q: What about the normalized growth (S. cerevisiae deletion strains, locus YPR119W, strain clb2, active compounds read low) of the same molecule?
A: 0.981

Q: What about the normalized growth (S. cerevisiae deletion strains, locus YPR141C, strain kar3, active compounds read low) of the same molecule?
A: 0.751 (active)

Q: And the normalized growth (S. cerevisiae deletion strains, locus YPR163C, strain tif3, active compounds read low)?
A: 0.911 (active)

Q: And the normalized growth (S. cerevisiae deletion strains, locus YPR167C, strain met16, active compounds read low)?
A: 0.929

Q: And the normalized growth (S. cerevisiae deletion strains, strain wtn01, active compounds read low)?
A: 0.904

Q: And the normalized growth (S. cerevisiae strains, strain wild type, active compounds read low)?
A: 0.999
